High-throughput results from PubChem BioAssay.
This is a sample that favours compounds with a hit; in the whole collection about 3.1% have one here.
UBC13 inh: blocks human UBC13 polyubiquitin chain formation; P61088; TR-FRET; inhibition, % at 20 µM; hit rate 0.47% among 330,000; in the data active = inhibition above about 45%, passing the limit was not always enough
Target sequence (P61088 whole entry, looked up): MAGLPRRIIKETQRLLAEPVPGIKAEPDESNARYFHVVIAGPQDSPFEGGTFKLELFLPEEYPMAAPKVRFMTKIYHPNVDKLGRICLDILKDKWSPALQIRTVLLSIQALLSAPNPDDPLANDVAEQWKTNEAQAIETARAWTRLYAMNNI
MEKK2 WT-MEK5: raises or lowers MEK5 binding to wildtype human MEKK2 PB1 domain; AID 1531; Q9Y2U5; hit rate 1.1% among 290,000; bead flow cytometry, Alexa488-MEK5 binding to MEKK2 WT; actives lie on both sides; binding response (% of control), % at 10 µM; in the data active = binding response below about 67% or above about 130%
ATG4B inh: ATG4B (human) cysteine protease inhibition; Q9Y4P1; AID 504462; ATG4B cleavage of LC3-PLA2, NBD-HPC fluorescence, 1 h; inhibition, % at 8.33 µM; hit rate 0.51% among 340,000; in the data active = inhibition above about 40%
Target sequence (Q9Y4P1 whole entry, looked up): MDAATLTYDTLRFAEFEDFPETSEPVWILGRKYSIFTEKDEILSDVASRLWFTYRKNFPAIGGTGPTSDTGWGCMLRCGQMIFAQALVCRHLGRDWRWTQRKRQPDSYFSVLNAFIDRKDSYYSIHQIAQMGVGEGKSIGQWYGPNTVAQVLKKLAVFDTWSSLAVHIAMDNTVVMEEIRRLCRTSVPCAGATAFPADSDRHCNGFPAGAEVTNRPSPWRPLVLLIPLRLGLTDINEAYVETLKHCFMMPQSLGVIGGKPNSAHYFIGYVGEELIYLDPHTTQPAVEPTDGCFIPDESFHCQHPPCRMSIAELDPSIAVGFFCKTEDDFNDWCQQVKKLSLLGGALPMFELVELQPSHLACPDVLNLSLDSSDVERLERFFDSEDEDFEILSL
MEKK3 PB1 HTS: modulators (inhibitors or enhancers) of MEK5 binding to human MEKK3 PB1 domain | binding response (% of control), % at 10 µM | bead-based flow cytometry, Alexa488-MEK5 binding to MEKK3; actives lie on both sides; 0 = blocked by unlabeled MEK5, 100 = vehicle | AID 1529 | hit rate 1.4% among 290,000;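 active = binding response more than 3 SD above or below the average of its plate-row segment, actives on both sides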;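 note: Alexa488 bead fluorescence after subtracting the streptavidin-only scavenger bead signal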
MEKK2 mut-MEK5: signal of MEK5 binding to mutant human MEKK2 PB1 domain; hit rate 0.35% among 290,000; percent response, % at 10 µM; bead flow cytometry, Alexa488-MEK5 binding to MEKK2 mutant; in the data active = percent response above about 24%, passing the limit was not always enough
PREPL inh: inhibitors of human prolyl oligopeptidase-like enzyme PREPL; inhibition, % at 5.96 µM; hit rate 0.68% among 320,000; recombinant PREPL, fluorescence polarization activity-based probe; Q4J6C6;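 note: 0% = enzyme with DMSO and 100% = wells lacking enzyme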
PREPL inh cf: confirmation of human PREPL enzyme inhibitors; shares compounds with PREPL inh; recombinant PREPL, fluorescence polarization activity probe; inhibition, % at 5.96 µM; hit rate 67% among 2,000; AID 2803;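 note: 0% = protein with DMSO and 100% = wells lacking protein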
The depositor's hits bear a star; · = not tested or not shown; [ ] = another dose, or the depositor's remark. Cut-off read from the data, not from the text of the source, unless noted: active = inhibition above about 43%; inactive = the rest.

SMILES	UBC13 inh	MEKK2 WT-MEK5	ATG4B inh	MEKK3 PB1 HTS	MEKK2 mut-MEK5	PREPL inh	PREPL inh cf
CCCn1cnc2cc(NCc3ccc(Br)cc3)ccc21	12	104	-10	97	3	49*	46*
O=C(C1=C[C@@H](c2ccc(C(F)(F)F)cc2)C[C@@H](OCc2ccc(CO)cc2)O1)N1CCOCC1	10	111	-17	106	8	55*	48*
C=CCNC(=O)/C(C#N)=C/c1c(N2CCN(c3ccc(OC)cc3)CC2)nc2c(C)cccn2c1=O	5	105	19	107	10	57*	50*
Cc1ccc(S(=O)(=O)NCCNS(=O)(=O)c2ccc(C)cc2)cc1	5	108	-9	105	9	-1	·
COc1ccc(C(=O)NC(C)c2cccnc2)cc1S(=O)(=O)N(C)Cc1ccccc1 (stereo not given)	2	·	-8	·	·	3	·
CCOc1ccc(OCc2cccc(C(=O)N3CCOCC3)c2)cc1	7	·	-4	·	·	-2	·
O=C(CCCn1c(=O)[nH]c2ccccc2c1=O)NCCSCc1ccccc1	10	94	-2	101	-4	-11	·
O=C(NCc1ccccc1)c1ccc2c(=O)[nH]c3c(C(=O)NCC4CCCO4)sc(=S)n3c2c1 (stereo not given)	11	85	-3	93	-11	44*	64*
NC(=O)NC(=O)COC(=O)CC12CC3CC(CC(C3)C1)C2	12	100	-12	103	-2	-4	·
O=C(Nc1ccccc1)Nc1cccc(C(F)(F)F)c1	3	106	13	111	0	2	·
CC(O)[C@H]1CNC(=O)C(=O)N1CCCCC1CCCCC1 (stereo not given in full)	-6	84	-3	83	1	-7	·
c1ccc(-c2ccc3c(c2)NCCN3)cc1	8	101	-1	105	5	-10	·
COCCn1c(CN(C)Cc2ccccc2)nc2c1c(=O)n(C)c(=O)n2C	1	94	-3	93	0	53*	37
CC(=O)N1CCC(=NNc2nc3ccccc3[nH]2)CC1	-4	99	3	103	-1	54*	6
Cc1ccc2c(c1)c1c(n2CC(O)CN2CCCCCC2)CCCC1 (stereo not given)	11	123	1	106	14	45*	42
O=C(COc1ccc(Cl)cc1)Nc1cc2c3c(c1)CC(=O)N3CCC2	2	·	-2	·	·	47*	35
Cc1cccc(OCC(=O)Nc2ccc(N3CCN(C(=O)c4ccco4)CC3)cc2)c1C	-4	95	-4	107	0	48*	47*
CCC(CNc1cc(OC)cc2cccnc12)NC1CCCCC1 (stereo not given)	·	111	2	97	22	54*	44*
O=C(NCCS(=O)(=O)N1CCCCC1)c1ccccc1	2	·	4	·	·	-4	·
N#C/C(=C\Nc1ccccc1O)c1nc2ccccc2o1	·	94	20	115	-1	48*	36
O=[N+]([O-])c1ccc(C(O)CN=Cc2ccc(O)cc2O)cc1 (stereo not given)	-1	90	-5	101	-6	49*	11
COc1ccc(OCC(=O)NCc2nc(-c3ccccc3)no2)cc1	·	·	0	·	·	·	·
Cc1ccc(S(=O)(=O)N2CCCCC2)cc1NS(=O)(=O)c1ccccc1F	-49	·	-7	·	·	3	·
Cc1cccc2cc(-c3ccccc3)c(-c3ccccc3)c[n+]12	·	80	-9	86	-2	58*	46*
COc1ccc2c(c1)CC1c3c(cc4c(c3-2)OCO4)CC[N+]1(C)[O-] (stereo not given)	-42	96	-1	93	-4	55*	20
SMILES	UBC13 inh	MEKK2 WT-MEK5	ATG4B inh	MEKK3 PB1 HTS	MEKK2 mut-MEK5	PREPL inh	PREPL inh cf
O=C(CSc1ccc(Cl)cc1)Nc1ccc(N2CCN(C(=O)c3ccco3)CC2)cc1	4	100	-2	103	2	48*	49*
C#CCOCCOCCOCCNc1nc(N2CCN(C(=O)CCCCCCCCCCNC(=O)[C@H]([C@@H](C)CC)n3cc(CCCCN=C(N)N)nn3)CC2)nc(N2CCN(C(=O)CCCCCCCCCCNC(=O)[C@H](CO)n3cc(CCCCCN)nn3)CC2)n1	123*	·	54*	·	·	54*	56*
CC(C)(C)c1ccc(C(=O)NCCC(=O)NCc2cccs2)cc1	-2	101	3	98	-8	5	·
COc1ccc2c(c1)c(C(O)CN1CCN(Cc3ccc4c(c3)OCO4)CC1)c(C)n2C (stereo not given)	12	112	-16	106	7	47*	32
Nc1c(C(=O)NCc2ccccc2)c2nc3ccccc3nc2n1CCCN1CCOCC1	30	106	-30	106	2	45*	41
C#Cc1ccc([C@@H]2C=C(C(=O)N3CCOCC3)O[C@H](OCc3ccc(CO)cc3)C2)cc1	10	101	-16	102	0	45*	44*
Oc1c(C=C2N=c3ccccc3=N2)sc(=S)n1-c1ccccc1	-23	76	-9	93	-8	17	·
CN1CCN(c2ccc(NC(=O)COc3ccc4ccccc4c3)cc2)CC1	8	117	-9	101	10	52*	58*
C#CCCOC(=O)N1C2=NC(C(=O)OC)=C(C(=O)OC)[C@@H]3N(Cc4ccccc4)c4ccccc4[C@]23C[C@H]1C(=O)OC	2	95	-7	95	2	23	·
COc1cccc(/C=N/Nc2ccc([N+](=O)[O-])cn2)c1O	-62	102	15	104	3	56*	18
CCN(CC)S(=O)(=O)c1cc(C(=O)OCC(=O)Nc2c(F)cccc2F)ccc1F	4	93	-15	95	-1	7	·
O=C(COc1ccccc1[N+](=O)[O-])N/N=C/c1ccc(O)c([N+](=O)[O-])c1	-26	103	-1	103	1	-7	·
CCOC(=O)c1c(C)[nH]c(C2=NNC(=Nc3cccc(Cl)c3)SC2)c1C	-9	98	·	102	-1	18	·
O=c1cc(CN2CCCc3ccccc32)nc2sccn12	2	83	-9	84	-15	51*	19
CCN1CCN(C(=O)c2cc(COc3ccc(F)cc3F)on2)[C@@H](C)C1=O	-4	96	-5	101	-9	9	·
